Bioassay records deposited in PubChem BioAssay by National Center for Advancing Translational Sciences (NCATS).
hNpr1 antagonist: antagonists of human natriuretic peptide receptor Npr1 | P16066 | HEK293 hNpr1 GloSensor cGMP, ANP-stimulated luminescence | Potency, µM (series often up to 46.3 µM), for the others: at the top dose activity change, negative = inhibition, hits mostly inhibitors | actives 1.6% (n = 76,000); calls by dose curve; also: nearly all actives have a fitted effect of over 60% in size
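HEK293 cells stably expressing human Npr1 and cGMP GloSensor pGS-40F, loaded 2 h with 2% GloSensor reagent, given compound 30 min at room temperature. Luminescence read before and 20 min after 0.1 nM hNppA.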
HEK293 tox: cytotoxic compounds in HEK 293 cells. HEK 293 viability, ATP luminescence (CellTiter-Glo), 48-72 h. actives 6.6% (n = 94,000). Potency, µM (highest dose often 115 µM), for the others: at the highest dose activity change, negative = cytotoxicity, hits mostly inhibitors; also: nearly all actives have a fitted effect of over 60% in size
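Viability of HEK 293 cells, plated at 250 cells/well, was judged by cellular ATP after compound treatment for 48 or 72 hr. Luminescence was imaged 10 min after CellTiter-Glo addition at room temperature.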
NIH3T3 tox: cytotoxic compounds in NIH 3T3 cells | NIH 3T3 viability, CellTiter-Glo ATP luminescence, 48-72 h | Potency, µM (highest dose often 96.7 µM), for inactives: top-dose activity change, negative = cytotoxicity, usual class: inhibitors | actives 4.3% (n = 94,000); also: nearly all actives have a fitted effect of over 55% in size
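Cytotoxicity was measured by CellTiter-Glo ATP luminescence after 48 or 72 h compound exposure at 37 °C. Mouse NIH 3T3 fibroblasts were seeded at 400 cells/well and dosed by 23 nL pin transfer.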
FLuc inh: blocks purified firefly luciferase enzyme activity; P08659; purified P. pyralis luciferase, luminescence, biochemical; Potency, µM (titrated, usually from 115 µM), actives largely listed as inhibitors; actives 2.5% (n = 76,000); also: nearly all actives have a fitted effect of over 65% in size
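Luminescence read by CCD imager after adding enzyme (10nM final) to wells holding compound, titrated in qHTS. Substrates 10uM each D-luciferin and ATP; buffer 50mM Tris acetate pH 7.5, 10mM Mg acetate, Tween-20, BSA.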
An asterisk follows results filed as active; [ ] = dose if it differs, or a comment. Rows were chosen to be rich in hits. Some 11% of all compounds tested hit in one or more screens of this group. Unless noted, calls follow the shape of the dose curve; as a rule, active = well fitted curve in the direction sought with a large enough effect; inconclusive = small, poorly fitted or top-dose-only effect, or another doubt; inactive = no such curve, though single readings can be large; an effect the other way counts as inactive or inconclusive. % is scaled to controls: 0 for no effect and ±100 for the full control effect; potency is read from the fitted curve at half-maximal effect.

Screening COc1cccc(CNC(=O)c2cc(-c3ccsc3)nc3c2cnn3C)c1 returned HEK293 tox 56µM* and NIH3T3 tox 25µM*.
O=C(Nc1ccc([C@@H](O)[C@H]2COCC(=O)N2Cc2ccc(C(F)(F)F)cc2)cc1)C1CCCC1 was read as hNpr1 antagonist -6%, HEK293 tox inconclusive, NIH3T3 tox inconclusive and FLuc inh inactive.
For COc1ccc(-c2noc([C@@H]3C[C@@H](O)CN3C3CCCCC3)n2)cc1 the results were hNpr1 antagonist 5%[70.6 µM], HEK293 tox inconclusive, NIH3T3 tox inconclusive and FLuc inh 71µM*.
Screening CC(=O)N1CCN(C(=O)c2ccc3oc(-c4cccc(C)n4)nc3c2)CC1 returned HEK293 tox inactive and NIH3T3 tox -3%.
`COc1ccccc1Nc1ccnc(N2CCCC2C(=O)NC2CC2)n1` (stereo not given) gave HEK293 tox -19% and NIH3T3 tox -19%.
Screening O=C(NCC1CCCO1)C1CCN(C(=O)c2ncn3c2COC(c2ccc(F)cc2)C3)CC1 (stereo not given) returned hNpr1 antagonist 0%, HEK293 tox -2%, NIH3T3 tox -32% and FLuc inh 40µM*.
For COCCNC(=O)C1(C)CCCc2cnc(Nc3ccccc3)nc21 (stereo not given) the results were hNpr1 antagonist -2%[70.6 µM], HEK293 tox inconclusive, NIH3T3 tox inconclusive and FLuc inh inactive.
For CC(C)NC(=O)C[C@@H]1CCNC[C@@H]1Cc1cc(-c2ccccc2)on1 the results were hNpr1 antagonist 0%[70.6 µM], HEK293 tox -27%[172 µM], NIH3T3 tox -26%[174 µM] and FLuc inh inactive.
`Cc1ccc(NC(=O)c2ccc3c(c2)N(C)C2CCCCN2C3=O)cc1Cl` (stereo not given) gave hNpr1 antagonist -8%, HEK293 tox inconclusive, NIH3T3 tox -18% and FLuc inh inconclusive.
Screening CC(C)NC(=O)c1ccc2nnc(-c3ccc(Cl)cc3)n2c1 returned HEK293 tox 4%[172 µM] and NIH3T3 tox -9%[138 µM].
C=CCn1cc2c3c(cccc31)[C@H](CC(C)C)N[C@H](C(=O)N1CCOCC1)C2 was read as hNpr1 antagonist -4%[70.6 µM], HEK293 tox 100µM*, NIH3T3 tox inconclusive and FLuc inh inconclusive.
For O=C(c1ccc(F)cc1)N1Cc2[nH]cnc2C[C@H]1c1nc(-c2ccc(Cl)cc2)no1 the results were hNpr1 antagonist -21%[70.6 µM], HEK293 tox inconclusive, NIH3T3 tox inconclusive and FLuc inh inactive.
Screening CC1(c2ccccc2)N(Cc2ccccc2F)C(=O)OC12CCN(C(=O)Cc1ccc(O)cc1)CC2 (stereo not given) returned hNpr1 antagonist 6%, HEK293 tox inconclusive, NIH3T3 tox 22µM* and FLuc inh inactive.
Screening Cc1nc2c(c(-c3ccc(O)cc3)n1)CN(Cc1ccc(OC(F)(F)F)cc1)CC2 returned hNpr1 antagonist -22%, HEK293 tox inconclusive, NIH3T3 tox inconclusive and FLuc inh inactive.
`COCCCNC(=O)c1cc(C(C)(C)C)nc2c1cnn2C` gave HEK293 tox -12%[172 µM] and NIH3T3 tox inconclusive.
`COc1ccc(-c2noc(Nc3ccc(OC)cc3OC)n2)cc1` gave hNpr1 antagonist -2%, HEK293 tox inconclusive, NIH3T3 tox -29% and FLuc inh 25µM*.
Screening O=C(Cc1c[nH]c2ncc(-c3ccccc3)cc12)NCC1CCOCC1 returned hNpr1 antagonist 3%[70.6 µM], HEK293 tox 79µM*, NIH3T3 tox inconclusive and FLuc inh inactive.
`CSc1ccc(-c2cccc(CN3CCC(N[S+](=O)([O-])CCC(F)(F)F)CC3)c2)cc1` gave HEK293 tox -22% and NIH3T3 tox inconclusive.
CC(C)C[C@@H]1N[C@H](C(=O)NC2CCC2)Cc2cn(Cc3nccn3C)c3cccc1c23 was read as hNpr1 antagonist -16%[70.6 µM], HEK293 tox inconclusive, NIH3T3 tox 79µM* and FLuc inh inactive.
For COC(=O)[C@@H]1Cc2c([nH]c3ccccc23)[C@H]2C[C@@H](N3CCCCC3)C[C@@H](c3ccccc3F)N21 the results were hNpr1 antagonist 1%, HEK293 tox 22µM*, NIH3T3 tox inconclusive and FLuc inh inactive.
`Cc1ccc(CN2CC(Oc3ccccc3C(=O)NCc3ccccc3)C2)o1` gave hNpr1 antagonist -10%, HEK293 tox inconclusive, NIH3T3 tox inconclusive and FLuc inh inactive.
